# According to PubChem BioAssay (Tox21):
# Where “and” joins values, the source holds several entries; their conditions need not be identical. Identical values can stand only once. Inconclusive results are not listed. A call without a number means that no potency is given here. More than one record can exist for a structure, and the calls need not agree. Calls of active or inactive are those of the source. Unless noted, calls follow the shape of the dose curve; as a rule, active = well fitted curve in the direction sought with a large enough effect in the repeat runs; inconclusive = weak or mixed curves; inactive = no such curve, though single readings can be large; an effect the other way counts as inactive or inconclusive.
# What was measured:
# [1] = A CellTox Green Cytotoxicity Assay to monitor cytotoxicity in HepG2 cells - 0 hour (AID 1224882); also: nearly all actives have a fitted effect of over 35% in size
# In short: (§1)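 Fluorescent DNA-binding dye, 600 HepG2 cells/well, 5 h preincubation then compound in DMSO; same plates read at 0–40 h, 37 C.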
# [2] = A CellTox Green Cytotoxicity Assay to monitor cytotoxicity in HepG2 cells - 32 hour (AID 1224883); also: nearly all actives have a fitted effect of over 50% in size; also: potency is read from the fitted curve at half-maximal effect
# In short: as §1
# [3] = A CellTox Green Cytotoxicity Assay to monitor cytotoxicity in HEK293 cells - 8 hour (AID 1224884); also: nearly all actives have a fitted effect of over 35% in size; also: potency is read from the fitted curve at half-maximal effect
# In short: (§2)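 Homogeneous no-lysis format: HEK293 cell suspension mixed with CellTox Green reagent, seeded, incubated 5 h at 37 C/5% CO2, then dosed by pintool with compound in DMSO.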
# [4] = qHTS RealTime-Glo MT Cell Viability Assay in HepG2 cells - 16 hour (AID 1224885); also: nearly all actives have a fitted effect of over 50% in size; also: potency is read from the fitted curve at half-maximal effect
# In short: (§3)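 Viability was tracked continuously by NanoLuc luminescence from prosubstrate reduced by living HepG2 cells, at successive time points over 40 h of compound exposure. Cells with reagent were preincubated 5 h at 37 °C before compound addition.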
# [5] = qHTS RealTime-Glo MT Cell Viability Assay in HEK293 cells - 24 hour (AID 1224886); also: nearly all actives have a fitted effect of over 50% in size; also: potency is read from the fitted curve at half-maximal effect
# In short: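 Viability tracked continuously by luminescence as live cells reduce a prosubstrate for NanoLuc; HEK293 cells preincubated 5 h, compound-treated at 37 C, and read at 0, 8, 16, 24, 32 and 40 h.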
# [6] = qHTS RealTime-Glo MT Cell Viability Assay in HEK293 cells - 8 hour (AID 1224887); also: nearly all actives have a fitted effect of over 50% in size; also: potency is read from the fitted curve at half-maximal effect
# In short: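 Measured as luminescence from the same continuously cultured HEK293 wells at successive time points (0, 8, 16, 24, 32, 40 h) after compound addition. Reagent present from seeding; dosing at 5 h; incubation 37 C.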
# [7] = A CellTox Green Cytotoxicity Assay to monitor cytotoxicity in HEK293 cells - 16 hour (AID 1224888); also: nearly all actives have a fitted effect of over 35% in size; also: potency is read from the fitted curve at half-maximal effect
# In short: as §2
# [8] = qHTS RealTime-Glo MT Cell Viability Assay in HepG2 cells - 0 hour (AID 1224889); also: nearly all actives have a fitted effect of over 50% in size
# In short: as §3
# [9] = A CellTox Green Cytotoxicity Assay to monitor cytotoxicity in HepG2 cells - 8 hour (AID 1224890); also: nearly all actives have a fitted effect of over 45% in size; also: potency is read from the fitted curve at half-maximal effect
# In short: as §1
# [10] = qHTS assay to identify small molecule antagonists of the estrogen receptor alpha (ER-alpha) signaling pathway using the BG1 cell line in the presence of 0.1 nM 17-beta-estradiol - cell viability counter screen (AID 1259241); also: nearly all actives have a fitted effect of over 40% in size; also: potency is read from the fitted curve at half-maximal effect
# In short: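 Cells were plated and left 24 hr, compounds in DMSO were pinned in, 17beta-estradiol was added to 0.1 nM final, and after 22 hr CellTiter-Fluor reagent was added for 30 min before fluorescence was read.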
# [11] = qHTS assay to identify small molecule antagonists of the androgen receptor (AR) signaling pathway using the MDA cell line in the presence of 0.5 nM R1881 - cell viability counter screen (AID 1259242); also: nearly all actives have a fitted effect of over 45% in size; also: potency is read from the fitted curve at half-maximal effect
# In short: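 Human breast carcinoma MDA-kb2 cells, cultured without CO2, receive compounds alongside 0.5 nM (final) R1881 agonist. After 16 hr at 37C, viability is taken as live-cell protease signal.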
# [12] = target: Estrogen receptor (Homo sapiens) (UniProt P03372); assay: qHTS assay to identify small molecule antagonists of the estrogen receptor alpha (ER-alpha) signaling pathway using the BG1 cell line in the presence of 0.1 nM 17-beta-estradiol (AID 1259244); also: nearly all actives have a fitted effect of over 50% in size; also: potency is read from the fitted curve at half-maximal effect
# In short: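 Seeding of stripped-serum-adapted VM7Luc4E2 cells, 24 h attachment, compound transfer, then 0.1 nM final 17beta-estradiol; after 22 h incubation, ONE-Glo reagent and luminescence reading.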
# [13] = qHTS assay to identify small molecule HDAC inhibitors (AID 1259364);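 also: wild-type HCT-116 cells with endogenous class I/II HDAC activity; top concentration of the series differs between compounds; nearly all actives have a fitted effect of over 45% in size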
# In short: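 After a 2 hr compound incubation (37C, 5% CO2), HCT-116 cells seeded at 1,500/well the day before received HDAC-Glo reagent; signal read as luminescence after 30 min at room temperature.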
# [14] = qHTS assay to identify small molecule HDAC inhibitors - cell viability counter screen (AID 1259365); also: nearly all actives have a fitted effect of over 50% in size; also: potency is read from the fitted curve at half-maximal effect
# In short: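 Counter screen in wild-type HCT-116 cells: compounds dissolved in DMSO are pin-transferred onto overnight-plated cells and left 2hr at 37C. ATP-based CellTiter-Glo luminescence then measures viable cells.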
# [15] = qHTS assay to identify small molecule agonists of the sonic hedgehog signaling (Shh) pathway - cell viability counter screen (AID 1259366); also: nearly all actives have a fitted effect of over 50% in size; also: potency is read from the fitted curve at half-maximal effect
# In short: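 Cells are plated at 2,000 per well and left 4hr at 37C, 5% CO2 before compound addition. After 23hr of treatment, CellTiter-Fluor reagent is added for 1hr at 37C and fluorescence is measured.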
# [16] = qHTS assay to identify small molecule antagonists of the sonic hedgehog signaling (Shh) pathway - cell viability counter screen (AID 1259367); also: nearly all actives have a fitted effect of over 55% in size; also: potency is read from the fitted curve at half-maximal effect
# In short: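 Fluorescence read-out (CellTiter-Fluor, 1 hr at 37C) taken after 23 hr compound treatment of 3T3 Gli1-Luc cells stimulated with conditioned medium. Cells were seeded at 2,000 per well and pre-incubated 4 hr.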
# [17] = qHTS assay to identify small molecule agonists of the sonic hedgehog signaling (Shh) pathway (AID 1259368; calls by dose curve;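 also: NIH/3T3-derived 3T3Gli1-Luc cells carrying a stable Gli1-driven firefly luciferase reporter; series mostly up to about 92 µM; nearly all actives have a fitted effect of over 15% in size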)
# In short: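 Stable NIH/3T3 Gli1-Luc reporter clone; 24 hr cpd exposure after a 4 hr settling period; luminescence endpoint.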
# [18] = qHTS assay to identify small molecule antagonists of the sonic hedgehog signaling (Shh) pathway (AID 1259369; calls by dose curve; also: nearly all actives have a fitted effect of over 45% in size; also: potency is read from the fitted curve at half-maximal effect)
# In short: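 Gli1 transcriptional reporter (firefly Luc) in NIH/3T3 background, conditioned-medium activated. 24hr exposure, luminescence endpoint.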
# [19] = target: Androgen receptor (Homo sapiens) (UniProt P10275); assay: qHTS assay to identify small molecule antagonists of the androgen receptor (AR) signaling pathway using the MDA cell line in the presence of 0.5 nM R1881 (AID 1259243); also: nearly all actives have a fitted effect of over 50% in size
# In short: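 Cells: MDA-kb2 (MMTV-luc). Stimulus: 0.5 nM R1881. Time: 16 hr, 37C, no CO2. Detection: ONE-Glo luminescence after 30 min at RT.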
# [20] = qHTS assay to identify small molecule phospholipidosis (PLD) inducers (AID 1259344; active = well fitted curve in the direction sought with a large enough effect; an effect the other way counts as inactive or inconclusive)
# In short: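 Read-out is LipidTOX Red fluorescence (ex 595/em 615) imaged in HepG2 cells after 24 h compound exposure at 37 C, with Hoechst nuclear counterstain (ex 352/em 461) allowing per-cell normalisation.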
# Chain of Androgen receptor (Homo sapiens) (P10275 whole entry, looked up): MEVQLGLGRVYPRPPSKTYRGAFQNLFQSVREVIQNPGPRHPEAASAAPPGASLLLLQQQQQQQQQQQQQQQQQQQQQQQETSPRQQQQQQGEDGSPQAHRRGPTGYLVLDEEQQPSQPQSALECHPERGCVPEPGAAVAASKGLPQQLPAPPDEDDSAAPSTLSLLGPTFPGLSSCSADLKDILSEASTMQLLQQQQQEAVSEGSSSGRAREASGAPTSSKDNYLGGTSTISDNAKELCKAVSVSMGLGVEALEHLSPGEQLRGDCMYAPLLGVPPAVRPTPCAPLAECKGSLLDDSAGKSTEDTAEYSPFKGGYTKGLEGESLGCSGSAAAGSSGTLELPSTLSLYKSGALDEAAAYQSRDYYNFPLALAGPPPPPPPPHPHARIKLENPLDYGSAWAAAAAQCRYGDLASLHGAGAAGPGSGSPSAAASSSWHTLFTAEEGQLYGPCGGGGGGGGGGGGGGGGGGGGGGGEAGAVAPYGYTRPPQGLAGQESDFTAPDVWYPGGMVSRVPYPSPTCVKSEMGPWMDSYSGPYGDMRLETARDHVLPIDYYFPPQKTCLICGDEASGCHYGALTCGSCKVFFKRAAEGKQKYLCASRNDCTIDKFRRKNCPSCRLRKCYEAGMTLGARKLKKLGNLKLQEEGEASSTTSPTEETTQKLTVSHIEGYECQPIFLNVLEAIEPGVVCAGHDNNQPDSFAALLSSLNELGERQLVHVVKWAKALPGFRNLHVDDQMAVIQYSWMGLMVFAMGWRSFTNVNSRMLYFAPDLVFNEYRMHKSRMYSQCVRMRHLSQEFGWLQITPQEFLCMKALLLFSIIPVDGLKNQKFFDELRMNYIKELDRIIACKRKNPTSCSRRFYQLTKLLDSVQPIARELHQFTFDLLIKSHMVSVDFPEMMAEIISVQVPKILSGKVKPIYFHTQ
# Chain of Estrogen receptor (Homo sapiens) (P03372 whole entry, looked up): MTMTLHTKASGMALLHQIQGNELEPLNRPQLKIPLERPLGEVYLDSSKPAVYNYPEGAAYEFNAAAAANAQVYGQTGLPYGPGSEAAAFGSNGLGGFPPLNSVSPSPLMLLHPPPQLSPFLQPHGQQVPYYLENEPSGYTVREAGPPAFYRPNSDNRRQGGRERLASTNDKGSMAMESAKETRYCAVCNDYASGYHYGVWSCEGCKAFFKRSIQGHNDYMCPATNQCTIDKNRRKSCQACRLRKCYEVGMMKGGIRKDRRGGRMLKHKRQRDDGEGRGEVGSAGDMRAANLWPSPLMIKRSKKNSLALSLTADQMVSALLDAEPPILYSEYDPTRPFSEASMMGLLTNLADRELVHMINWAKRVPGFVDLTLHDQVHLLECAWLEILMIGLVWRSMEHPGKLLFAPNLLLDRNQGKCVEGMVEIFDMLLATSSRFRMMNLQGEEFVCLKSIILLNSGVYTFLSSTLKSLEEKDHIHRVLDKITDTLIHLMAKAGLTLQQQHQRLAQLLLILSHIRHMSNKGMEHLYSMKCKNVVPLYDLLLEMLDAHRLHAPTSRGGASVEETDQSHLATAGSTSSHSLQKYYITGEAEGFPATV
SMILES,Potency [1],Potency [2],Potency [3],Potency [4],Potency [5],Potency [6],Potency [7],Potency [8],Potency [9],Potency [10],Potency [11],Potency [12],Potency [13],Potency [14],Potency [15],Potency [16],Potency [17],Potency [18],Potency [19],outcome [20]
CN(C)P(=O)(N(C)C)N(C)C,inactive,inactive,inactive,inactive,inactive,inactive,inactive,inactive,inactive,inactive,inactive,inactive,inactive,inactive,inactive,inactive,inactive,inactive,–,–
CC(C)(c1ccc(OCC2CO2)cc1)c1ccc(OCC2CO2)cc1 (stereo unspecified),inactive,inactive,inactive,inactive,inactive,inactive,inactive,inactive,inactive,inactive,inactive,inactive,inactive,inactive,inactive,inactive,inactive,15.6 µM (active),inactive,–
O=NN(c1ccccc1)c1ccccc1,inactive,inactive,inactive,inactive,inactive,inactive,inactive,inactive,inactive,inactive,inactive,inactive,inactive,inactive,inactive,inactive,inactive,inactive,–,–
CC(C)COC(=O)c1ccccc1C(=O)OCC(C)C,inactive,inactive,inactive,inactive,inactive,inactive,inactive,inactive,inactive,inactive,inactive,inactive,inactive,inactive,inactive,inactive,inactive,inactive,–,–
CCCCOC(=O)COC(=O)c1ccccc1C(=O)OCCCC,inactive,inactive,inactive,inactive,inactive,inactive,inactive,inactive,inactive,inactive,inactive,inactive,inactive,inactive,inactive,inactive,inactive,inactive,–,–
CCC/C=N/O,inactive,inactive,inactive,inactive,inactive,inactive,inactive,inactive,inactive,inactive,inactive,inactive,inactive,inactive,inactive,inactive,inactive,inactive,–,–
CNC(=O)Oc1cccc2c1OC(C)(C)C2,inactive,inactive,inactive,inactive,inactive,inactive,inactive,inactive,inactive,inactive,inactive,inactive,inactive,inactive,inactive,inactive,inactive,inactive,inactive,–
CC(C)(O)C(=O)Nc1ccc([N+](=O)[O-])c(C(F)(F)F)c1,inactive,inactive,inactive,inactive,25.1 µM (active) and 17.9 µM (active),25.1 µM (active),inactive,inactive,inactive,inactive,inactive,31.3 µM (active) and 35.5 µM (active),inactive,inactive,inactive,inactive,inactive,24.8 µM (active) and 22.4 µM (active),–,–
Cc1ccc(N=CN(C)C=Nc2ccc(C)cc2C)c(C)c1,inactive,43.6 µM (active) and inactive,inactive,inactive,39.1 µM (active) and 38.9 µM (active) and inactive,inactive,inactive,inactive,inactive,inactive,inactive,inactive,inactive,inactive,inactive,inactive,inactive,54.7 µM (active) and inactive,–,inactive
CCC[CH2][Sn]([Cl])([CH2]CCC)[CH2]CCC,inactive,1.74 µM (active) and 1.23 µM (active),6.18 µM (active) and 7.76 µM (active),2.19 µM (active) and 692 nM (active),347 nM (active) and 549 nM (active),618 nM (active) and 1.23 µM (active),3.1 µM (active) and 5.49 µM (active),inactive,3.47 µM (active) and 1.95 µM (active),7.71 µM (active) and 6.11 µM (active),1.09 µM (active) and 686 nM (active),487 nM (active) and 433 nM (active),inactive,19.4 µM (active) and 17.2 µM (active),217 nM (active) and 386 nM (active),487 nM (active) and 770 nM (active),inactive,0.307 µM (active),–,–
C[N+](C)(C)C,inactive,inactive,inactive,inactive,inactive,inactive,inactive,inactive,inactive,inactive,inactive,inactive,inactive,inactive,inactive,inactive,inactive,inactive,–,–
O=[N+]([O-])/N=C1\NCCN1Cc1ccc(Cl)nc1,inactive,inactive,inactive,inactive,inactive,inactive,inactive,inactive,inactive,inactive,inactive,inactive,inactive,inactive,inactive,inactive,inactive,inactive,inactive,inactive
